Compound activity deposited in PubChem BioAssay by University of Kansas High Throughput Screening Laboratory.
An excerpt weighted towards active compounds, which were near 3.5% of everything screened.
Pf apPOL inh – Pf-apPOL inhibitors, biochemical, fluorescence. 210,000 compounds, 0.25% hits. Recombinant Pf-apPOL, molecular beacon fluorescence, 1.5 h. Plasmodium falciparum apicoplast DNA polymerase (apPOL). inhibition, % at 10 µM
mHTT-CaM PPI inh – mutant huntingtin-calmodulin interaction inhibitors – biochemical, AlphaScreen, primary screen | AlphaScreen His-mHTT/GST-CaM binding, luminescence | inhibition, % at 15 µM | 190,000 compounds, 3.6% hits | AID 1671202, 2021;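 further: 0% = both proteins with DMSO and 100% = one protein alone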
Target sequence (P42858 whole entry, looked up, stated change not applied): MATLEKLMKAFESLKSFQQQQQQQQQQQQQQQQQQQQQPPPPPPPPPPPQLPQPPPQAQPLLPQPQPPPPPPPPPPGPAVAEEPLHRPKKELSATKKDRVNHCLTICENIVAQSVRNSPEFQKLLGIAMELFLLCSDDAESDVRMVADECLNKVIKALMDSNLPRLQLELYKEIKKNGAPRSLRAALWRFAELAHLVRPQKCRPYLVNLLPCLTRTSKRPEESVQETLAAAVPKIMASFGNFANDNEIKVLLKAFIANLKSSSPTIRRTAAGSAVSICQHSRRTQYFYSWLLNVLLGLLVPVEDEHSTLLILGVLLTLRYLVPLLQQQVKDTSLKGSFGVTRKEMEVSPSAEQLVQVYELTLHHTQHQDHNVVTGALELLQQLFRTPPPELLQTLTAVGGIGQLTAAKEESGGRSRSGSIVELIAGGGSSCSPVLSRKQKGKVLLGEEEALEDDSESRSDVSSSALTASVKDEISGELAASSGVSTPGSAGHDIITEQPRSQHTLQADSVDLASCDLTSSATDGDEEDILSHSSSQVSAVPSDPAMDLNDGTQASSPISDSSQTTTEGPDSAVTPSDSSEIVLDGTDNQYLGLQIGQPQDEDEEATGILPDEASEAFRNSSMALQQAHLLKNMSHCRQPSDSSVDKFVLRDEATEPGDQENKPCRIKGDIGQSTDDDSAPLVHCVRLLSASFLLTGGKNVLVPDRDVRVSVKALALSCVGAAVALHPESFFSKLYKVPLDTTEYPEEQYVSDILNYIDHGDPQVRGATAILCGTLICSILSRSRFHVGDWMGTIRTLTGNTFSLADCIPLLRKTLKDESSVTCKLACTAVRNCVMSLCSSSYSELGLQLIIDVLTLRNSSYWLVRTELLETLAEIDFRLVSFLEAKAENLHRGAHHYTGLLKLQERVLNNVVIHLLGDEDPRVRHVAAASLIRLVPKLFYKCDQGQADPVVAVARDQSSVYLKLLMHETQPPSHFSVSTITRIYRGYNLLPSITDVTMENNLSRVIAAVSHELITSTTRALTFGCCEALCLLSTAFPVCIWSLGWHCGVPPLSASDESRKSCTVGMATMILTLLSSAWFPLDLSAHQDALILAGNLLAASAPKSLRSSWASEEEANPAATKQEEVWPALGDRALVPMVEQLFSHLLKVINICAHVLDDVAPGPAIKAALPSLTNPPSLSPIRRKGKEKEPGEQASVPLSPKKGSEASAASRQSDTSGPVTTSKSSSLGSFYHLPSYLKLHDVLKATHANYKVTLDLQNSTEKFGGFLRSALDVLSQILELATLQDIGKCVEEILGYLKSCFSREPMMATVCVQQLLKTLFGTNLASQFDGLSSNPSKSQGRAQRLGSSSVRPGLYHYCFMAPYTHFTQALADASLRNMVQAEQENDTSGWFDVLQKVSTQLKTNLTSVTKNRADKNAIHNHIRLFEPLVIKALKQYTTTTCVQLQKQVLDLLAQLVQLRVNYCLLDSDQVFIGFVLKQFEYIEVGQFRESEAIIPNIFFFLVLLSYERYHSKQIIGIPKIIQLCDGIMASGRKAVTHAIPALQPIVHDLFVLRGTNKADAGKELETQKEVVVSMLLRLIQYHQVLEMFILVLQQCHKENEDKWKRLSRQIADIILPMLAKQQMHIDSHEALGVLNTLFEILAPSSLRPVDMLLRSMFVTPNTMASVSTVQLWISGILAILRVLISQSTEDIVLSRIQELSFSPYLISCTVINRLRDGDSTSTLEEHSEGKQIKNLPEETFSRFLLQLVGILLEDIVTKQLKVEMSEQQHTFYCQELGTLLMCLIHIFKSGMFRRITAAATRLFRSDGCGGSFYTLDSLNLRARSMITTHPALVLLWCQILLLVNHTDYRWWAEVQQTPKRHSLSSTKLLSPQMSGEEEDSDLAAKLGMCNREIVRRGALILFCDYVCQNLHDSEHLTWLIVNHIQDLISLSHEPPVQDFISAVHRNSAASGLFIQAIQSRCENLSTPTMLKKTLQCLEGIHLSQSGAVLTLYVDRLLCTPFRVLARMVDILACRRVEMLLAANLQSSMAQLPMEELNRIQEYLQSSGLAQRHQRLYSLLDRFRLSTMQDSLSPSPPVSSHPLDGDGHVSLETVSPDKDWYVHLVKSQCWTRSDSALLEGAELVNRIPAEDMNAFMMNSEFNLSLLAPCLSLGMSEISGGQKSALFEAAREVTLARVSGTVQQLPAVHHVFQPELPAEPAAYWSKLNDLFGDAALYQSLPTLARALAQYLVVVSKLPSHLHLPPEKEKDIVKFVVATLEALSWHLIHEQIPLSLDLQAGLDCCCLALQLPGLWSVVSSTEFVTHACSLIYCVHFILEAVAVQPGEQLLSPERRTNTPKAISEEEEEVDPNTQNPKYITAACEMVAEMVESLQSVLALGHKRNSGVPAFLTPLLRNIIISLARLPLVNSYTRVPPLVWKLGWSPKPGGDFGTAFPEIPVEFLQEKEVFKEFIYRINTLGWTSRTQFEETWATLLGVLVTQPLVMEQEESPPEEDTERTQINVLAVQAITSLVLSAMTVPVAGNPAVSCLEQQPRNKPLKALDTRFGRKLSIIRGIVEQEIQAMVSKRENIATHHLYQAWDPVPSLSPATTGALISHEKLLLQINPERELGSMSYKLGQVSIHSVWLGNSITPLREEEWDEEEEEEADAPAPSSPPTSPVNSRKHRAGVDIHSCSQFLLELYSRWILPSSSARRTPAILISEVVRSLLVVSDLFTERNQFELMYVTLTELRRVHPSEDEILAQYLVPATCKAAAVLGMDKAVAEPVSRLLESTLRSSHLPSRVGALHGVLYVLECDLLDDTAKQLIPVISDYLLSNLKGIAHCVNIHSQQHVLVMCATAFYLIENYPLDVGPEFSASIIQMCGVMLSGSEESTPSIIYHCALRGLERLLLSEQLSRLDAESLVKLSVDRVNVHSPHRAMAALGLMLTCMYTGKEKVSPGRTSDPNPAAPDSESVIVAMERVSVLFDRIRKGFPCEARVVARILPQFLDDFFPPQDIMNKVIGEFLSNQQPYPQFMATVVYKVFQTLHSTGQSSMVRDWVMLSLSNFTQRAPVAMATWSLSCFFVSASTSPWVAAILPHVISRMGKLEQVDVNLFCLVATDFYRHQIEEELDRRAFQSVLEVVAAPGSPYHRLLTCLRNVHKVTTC
* hit, by the source's call; i = inactive; x = no result shown; + = active, no number. No stated cut-off is given here; in the data, active means inhibition above about 50%; inactive means the rest.

SMILES	Pf apPOL inh	mHTT-CaM PPI inh
Cc1nc(C(=O)NCc2ccccc2C(F)(F)F)c(C)o1	1.1	-8.3
Nc1c(S(=O)(=O)O)cc(Nc2ccccc2)c2c1C(=O)c1ccccc1C2=O	-9.7	98.0*
N#CCC[C@H]1CC[C@]2(CCCN(Cc3ccc(Br)cc3)C2)O1	-9.0	88.6*
O=C1OC(c2cc([N+](=O)[O-])ccc2Cl)=N/C1=C\c1ccc(Br)cc1	-32.5	0.0
COc1cc2c(cc1OC)C(C(=O)NCCc1cccc(C)c1)C1c3ccccc3CCN1C2=O (stereo unspecified)	-1.4	89.0*
O=[N+]([O-])c1cccc(-c2noc(-c3ccc(F)cc3)n2)c1	-4.3	0.8
c1csc(-c2cc3ccccc3[nH]2)c1	11.0	x
COCCn1cc2c3c(cccc31)CN(C(=O)Cc1ccc(Cl)cc1)CC2	-1.8	81.4*
COc1cc(S(=O)(=O)N2CCN(c3ccc(F)cc3)CC2)c(OC)cc1Br	-6.2	1.2
CC(=O)Nc1ccc(C(=O)Nc2ccccc2C)cc1	-8.4	5.8
NS(=O)(=O)c1ccc2[nH]c3c(c2c1)CCCC3	-10.0	3.4
Cc1ccccc1-c1nc(C2CCN(C(=O)c3ccc(Br)cc3)CC2)no1	10.3	53.7*
COc1ccc(NC(=O)N(CCCN2CCOCC2)Cc2cccnc2)c(OC)c1	68.4*	-1.0
O=S(=O)(c1ccccc1)N1CCN(S(=O)(=O)c2ccccc2)C1	8.4	-7.0
O=C1OC(c2ccc(Cl)cc2)=C/C1=C\c1ccccc1	-18.6	7.0
O=C1CC(c2ccc(Cl)cc2)CC2=C1C(c1ccccc1[N+](=O)[O-])Nc1ccccc1N2 (stereo unspecified)	-7.0	25.0
CN(C)c1ccc(-c2nc3n(n2)C(c2ccncc2)C2=C(CC(C)(C)CC2=O)N3)cc1 (stereo unspecified)	-2.3	-2.6
Cc1ccc(NC(=O)C2CCCN(c3cnn(C)c(=O)c3)C2)cc1C (stereo unspecified)	-2.6	0.9
COc1ccc(-c2nnc(Nc3ccc(CC(N)=O)cc3)c3ccccc23)cc1	-17.7	26.0
O=S(=O)(c1ccc(-c2csc(=Nc3ccc(Cl)cc3)n2CCCO)cc1)N1CCCC1	-11.6	55.0*
COc1ccc(CCN2C(=O)CSC2c2ccc(Cl)c(Cl)c2)cc1OC (stereo unspecified)	4.3	100.0*
Cc1cc(NS(=O)(=O)c2ccccc2)cc(Br)c1O	-9.8	-4.9
CC(C)(C)N=C1Nc2ccccc2CNC12CCN(C(=O)Cc1ccccc1)C2 (stereo unspecified)	-3.5	24.7
CC(=O)Nc1nnc(SCc2c(Cl)cccc2[N+](=O)[O-])s1	-0.1	-0.3
CC(C)C(=O)N(Cc1cc(-c2ccccc2)on1)C1CC1	-4.7	-6.8
SMILES	Pf apPOL inh	mHTT-CaM PPI inh
COc1ccc(C2CC(c3ccccc3Cl)=NN2C(=O)CN(C)C(C)=O)cc1 (stereo unspecified)	-11.5	95.7*
CN1c2cc(F)ccc2C(=O)NC12CCN(C(=O)Nc1ccc3c(c1)OCO3)CC2	-3.5	4.9
COc1ccc(OC)c(C=C2Oc3cc(C)cc(O)c3C2=O)c1	3.3	4.5
Cc1ccc2c(c1C)-n1cccc1C1(CCN(C(=O)Cc3ccccc3Cl)CC1)N2	-8.7	56.2*
COc1ccc(NC(=O)CCCOc2ccc(Cl)cc2)c([N+](=O)[O-])c1	-5.8	5.8
CC1(C)C(C=C(Cl)Cl)C1C(=O)Nc1ccc([N+](=O)[O-])cc1 (stereo unspecified)	-5.9	99.0*
CCCNc1nnc(NC2CCCCC2)c2ccccc12	-2.2	-4.7
CC(C)(C)c1[nH]nc2c1C(c1c(F)cccc1Cl)C(C#N)=C(N)O2 (stereo unspecified)	-1.5	25.0
Oc1ccccc1-c1cc(-c2ccccc2)no1	-4.6	-10.5
CC1(C)CC(=O)C2=C(C1)c1c(ccc3ncccc13)NC2c1ccccc1 (stereo unspecified)	-0.8	19.0
CC(/C=C/c1ccc(F)cc1)=C\C(=O)O	-4.1	-0.6
COc1ccc(CC(=O)Nc2c3c(nn2-c2ccc(OC)cc2)CSC3)cc1	-0.9	31.0
Nc1c(C(=O)Nc2nccs2)sc2nc3c(cc12)CCC3	-8.6	25.8
COc1cccc(CNC(=O)CN(C)S(=O)(=O)c2ccc3[nH]c4c(c3c2)CCCC4)c1	-2.1	35.8
CC(=O)CCC(=O)c1ccco1	28.9	x
Cc1ccc(S(=O)(=O)c2ccc(Cl)c(N)c2)cc1	7.9	x
CN(C)C=Nc1c(C#N)cnn1-c1ccccc1	6.2	-5.5
CC(C)(C)c1ccccc1OCC(O)CN1CCN(c2ccccc2)CC1 (stereo unspecified)	-0.9	99.5*
COc1ccccc1NCC(O)CC1C(C)=C(C)c2ccccc21 (stereo unspecified)	1.2	63.4*
Nc1cccc2c1C(=O)N(c1cc(Cl)ccc1Cl)C2=O	-2.4	-58.0
OCCOCCNc1ncnc2c1c(-c1ccccc1)cn2-c1cccc(C(F)(F)F)c1	0.0	23.0
COc1ccc(CNC(=O)N2CC(c3nc(-c4cccc(Cl)c4)no3)C2)cc1	-8.5	-10.0
CCOC(=O)c1c(-c2ccccc2)oc2c1cc(OC(=O)c1cc(OC)c(OC)c(OC)c1)c1ccccc12	58.2*	6.7
Cc1ccc(C2C(C#N)=C(N)Oc3c2ccc2cccnc32)cc1 (stereo unspecified)	-5.0	58.3*
COc1cc([N+](=O)[O-])ccc1-c1ccc(C(=O)Nc2ccc(N3CCCCC3)cc2)o1	-5.2	50.6*
SMILES	Pf apPOL inh	mHTT-CaM PPI inh
O=C(Nc1ccc2nsnc2c1)NC1CC1	-3.3	-0.5
CCC(CC)N1CCN(C(=O)c2ccc3[nH]c4c(c3c2)CN(C(C)=O)CC4)CC1	-5.0	38.3
CCN(CC)C(=O)CC[C@H]1CC[C@]2(CCCN(Cc3ccc(Br)cc3)C2)O1	-0.2	9.2
Cc1cc(C)c(-c2[nH]ncc2-c2nc3ccccc3s2)c(O)c1	-10.0	85.5*
N#Cc1ccc(N2C(=O)C3C4C=CC(CC4)C3C2=O)cc1 (stereo unspecified)	-0.2	2.0
CCCCOc1ccc(NC(=O)CSc2cccc3cccnc23)cc1	0.7	8.0
Cc1ccc(SC[C@H](Cc2ccccc2)N2CC[C@@H](C)CCC2=O)cc1	-6.6	-1.5
Cc1c(Cl)cccc1N1CCN(C(=O)C(C)C)C(C)C1=O (stereo unspecified)	-1.7	1.5
CC(=O)c1ccc(OCc2cn(CC(=O)c3ccc(O)cc3)nn2)cc1	11.0	4.4
COc1cccc(Oc2coc3cc(OC(=O)C=Cc4ccccc4)ccc3c2=O)c1	-6.3	62.0*
OCC1(CO)COC2(CCCCC2)N1	x	-6.7
COc1ccc(CCNC(=O)CC23CC4CC(C2)CC(c2ccccc2)(C4)C3)cc1OC	-4.5	19.7
Nc1cccc(-c2nc3ccc(-c4ccc5nc(-c6cccc(N)c6)[nH]c5c4)cc3[nH]2)c1	-6.0	97.0*
Brc1ccc2[nH]c3c(c2c1)CCCCC3	x	52.7*
CCC(C(=O)O)N1C(=O)C(=CC=Cc2ccco2)SC1=S (stereo unspecified)	93.5*	41.3
Cc1ccc2c(c1)sc(=NC(=O)c1ccc(S(=O)(=O)N3CCCCC3)cc1)n2C	-188.7	-1.0
CNC(=O)c1cc2cc(Br)ccc2oc1=O	-0.6	-1.0
